Results from the supplement of paper PMC4466140.

How the values were obtained:
Assay in all cases: SPOT peptide array binding signal intensity (averaged, normalized) (arbitrary units (background-subtracted, floor 0; scale differs between SH3 domains)); higher = stronger binding of the SH3 domain to the peptide
[1] = target: AgAbp1
Method in brief: (§1)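 Detection of bound protein relied on anti-GST antibody, an HRP anti-mouse secondary and luminol, with imaging and quantification in Genespotter. The bound protein was GST-fused SH3 domains from four yeast species, incubated at 10 μg/ml overnight at 4°C in TBS-based blocking buffer on cellulose membranes carrying synthetic 15-mer peptides with cysteines replaced by serines. Binding signal is normalized, background-subtracted spot intensity averaged over replicates, in arbitrary units that differ between domains.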

[2] = target: AgBbc1
Method in brief: as §1

[3] = target: AgBem1-D1
Method in brief: as §1

[4] = target: AgBzz1-D1
Method in brief: as §1

[5] = target: AgBzz1-D2
Method in brief: as §1

[6] = target: AgCyk3
Method in brief: as §1

[7] = target: AgFus1
Method in brief: as §1

[8] = target: AgHof1
Method in brief: as §1

[9] = target: AgHse1
Method in brief: as §1

[10] = target: AgLsb1
Method in brief: as §1

[11] = target: AgLsb4
Method in brief: as §1

[12] = target: AgMyo5
Method in brief: as §1

[13] = target: AgNbp2
Method in brief: as §1

[14] = target: AgRvs167
Method in brief: as §1

[15] = target: AgSho1
Method in brief: as §1

[16] = target: AgSla1-D1-D2
Method in brief: as §1

[17] = target: AgSla1-D3
Method in brief: as §1

[18] = target: CaAbp1-D1
Method in brief: as §1

[19] = target: CaAbp1-D2
Method in brief: as §1

[20] = target: CaBbc1
Method in brief: as §1

[21] = target: CaBem1-D1
Method in brief: as §1

[22] = target: CaBzz1-D1
Method in brief: as §1

[23] = target: CaBzz1-D2
Method in brief: as §1

[24] = target: CaCyk3
Method in brief: as §1

[25] = target: CaFus1
Method in brief: as §1

[26] = target: CaHof1
Method in brief: as §1

[27] = target: CaHse1
Method in brief: as §1

[28] = target: CaLsb1
Method in brief: as §1

[29] = target: CaLsb4
Method in brief: as §1

[30] = target: CaMyo5
Method in brief: as §1

[31] = target: CaNbp2
Method in brief: as §1

[32] = target: CaRvs167
Method in brief: as §1

[33] = target: CaRvs167-3
Method in brief: as §1

[34] = target: CaSho1
Method in brief: as §1

[35] = target: CaSla1-D1-D2
Method in brief: as §1

[36] = target: CaSla1-D3
Method in brief: as §1

[37] = target: ScAbp1
Method in brief: as §1

[38] = target: ScBbc1
Method in brief: as §1

[39] = target: ScBem1-D1
Method in brief: as §1

[40] = target: ScBzz1-D1
Method in brief: as §1

[41] = target: ScBzz1-D2
Method in brief: as §1

[42] = target: ScCyk3
Method in brief: as §1

[43] = target: ScFus1
Method in brief: as §1

[44] = target: ScHof1
Method in brief: as §1

[45] = target: ScHse1
Method in brief: as §1

[46] = target: ScLsb1
Method in brief: as §1

[47] = target: ScLsb2
Method in brief: as §1

[48] = target: ScLsb3
Method in brief: as §1

[49] = target: ScLsb4
Method in brief: as §1

[50] = target: ScMyo3
Method in brief: as §1

[51] = target: ScMyo5
Method in brief: as §1

[52] = target: ScNbp2
Method in brief: as §1

[53] = target: ScPex13
Method in brief: as §1

[54] = target: ScRvs167
Method in brief: as §1

[55] = target: ScSho1
Method in brief: as §1

[56] = target: ScSla1-D1-D2
Method in brief: as §1

[57] = target: ScSla1-D3
Method in brief: as §1

[58] = target: SpAbp1-D1
Method in brief: as §1

[59] = target: SpBbc1
Method in brief: as §1

[60] = target: SpBzz1-D1
Method in brief: as §1

[61] = target: SpBzz1-D2
Method in brief: as §1

[62] = target: SpCyk3
Method in brief: as §1

[63] = target: SpHof1
Method in brief: as §1

[64] = target: SpHof1-2
Method in brief: as §1

[65] = target: SpHof1-3
Method in brief: as §1

[66] = target: SpHse1
Method in brief: as §1

[67] = target: SpLsb1
Method in brief: as §1

[68] = target: SpLsb4
Method in brief: as §1

[69] = target: SpMyo1
Method in brief: as §1

[70] = target: SpNbp2
Method in brief: as §1

[71] = target: SpPex13
Method in brief: as §1

[72] = target: SpRvs167
Method in brief: as §1

[73] = target: SpSla1-D1-D2
Method in brief: as §1

[74] = target: SpSla1-D3
Method in brief: as §1

Q: How did the “SPOT peptide array binding signal intensity” value [1] turn out when QLMKNLPKIPLLNDI was run?
A: The value was ≤ 0.

Q: What about the “SPOT peptide array binding signal intensity” value [2] of the same binder?
A: Its value is 5.5.

Q: What about the “SPOT peptide array binding signal intensity” value [3] of the same binder?
A: Its value is 301.

Q: What about the “SPOT peptide array binding signal intensity” value [4] of the same binder?
A: Its value is 20.

Q: And the “SPOT peptide array binding signal intensity” value [5]?
A: Its value is 36.5.

Q: What about the “SPOT peptide array binding signal intensity” value [6] of the same binder?
A: The value was ≤ 0.

Q: And the “SPOT peptide array binding signal intensity” value [7]?
A: Its value is 336.

Q: What about the “SPOT peptide array binding signal intensity” value [8] of the same binder?
A: Its value is 113.

Q: What about the “SPOT peptide array binding signal intensity” value [9] of the same binder?
A: Its value is 229.

Q: What about the “SPOT peptide array binding signal intensity” value [10] of the same binder?
A: Its value is 1.75.

Q: What about the “SPOT peptide array binding signal intensity” value [11] of the same binder?
A: Its value is 16.5.

Q: What about the “SPOT peptide array binding signal intensity” value [12] of the same binder?
A: Its value is 2.75.

Q: What about the “SPOT peptide array binding signal intensity” value [13] of the same binder?
A: The value was 120.

Q: And the “SPOT peptide array binding signal intensity” value [14]?
A: Its value is 1.67.

Q: What about the “SPOT peptide array binding signal intensity” value [15] of the same binder?
A: The value was 3070.

Q: What about the “SPOT peptide array binding signal intensity” value [16] of the same binder?
A: Its value is ≤ 0.

Q: And the “SPOT peptide array binding signal intensity” value [17]?
A: The value was 2.75.

Q: And the “SPOT peptide array binding signal intensity” value [18]?
A: The value was 9.5.

Q: And the “SPOT peptide array binding signal intensity” value [19]?
A: Its value is 46.

Q: What about the “SPOT peptide array binding signal intensity” value [20] of the same binder?
A: The value was 14.5.

Q: And the “SPOT peptide array binding signal intensity” value [21]?
A: Its value is 187.

Q: What about the “SPOT peptide array binding signal intensity” value [22] of the same binder?
A: Its value is 222.

Q: And the “SPOT peptide array binding signal intensity” value [23]?
A: The value was 121.

Q: And the “SPOT peptide array binding signal intensity” value [24]?
A: Its value is 4.

Q: What about the “SPOT peptide array binding signal intensity” value [25] of the same binder?
A: Its value is 670.

Q: And the “SPOT peptide array binding signal intensity” value [26]?
A: Its value is 2.75.

Q: What about the “SPOT peptide array binding signal intensity” value [27] of the same binder?
A: The value was 168.

Q: What about the “SPOT peptide array binding signal intensity” value [28] of the same binder?
A: Its value is 2.5.

Q: What about the “SPOT peptide array binding signal intensity” value [29] of the same binder?
A: Its value is 590.

Q: And the “SPOT peptide array binding signal intensity” value [30]?
A: The value was 83.8.

Q: And the “SPOT peptide array binding signal intensity” value [31]?
A: The value was 355.

Q: And the “SPOT peptide array binding signal intensity” value [32]?
A: The value was 19.5.

Q: And the “SPOT peptide array binding signal intensity” value [33]?
A: Its value is ≤ 0.

Q: What about the “SPOT peptide array binding signal intensity” value [34] of the same binder?
A: Its value is 1860.

Q: What about the “SPOT peptide array binding signal intensity” value [35] of the same binder?
A: Its value is 384.

Q: What about the “SPOT peptide array binding signal intensity” value [36] of the same binder?
A: Its value is 205.

Q: What about the “SPOT peptide array binding signal intensity” value [37] of the same binder?
A: The value was ≤ 0.

Q: And the “SPOT peptide array binding signal intensity” value [38]?
A: Its value is 3.

Q: And the “SPOT peptide array binding signal intensity” value [39]?
A: Its value is 3.

Q: And the “SPOT peptide array binding signal intensity” value [40]?
A: Its value is 15.5.

Q: And the “SPOT peptide array binding signal intensity” value [41]?
A: Its value is 39.5.

Q: What about the “SPOT peptide array binding signal intensity” value [42] of the same binder?
A: The value was 5.

Q: What about the “SPOT peptide array binding signal intensity” value [43] of the same binder?
A: The value was 526.

Q: And the “SPOT peptide array binding signal intensity” value [44]?
A: The value was 11.2.

Q: And the “SPOT peptide array binding signal intensity” value [45]?
A: The value was 267.

Q: What about the “SPOT peptide array binding signal intensity” value [46] of the same binder?
A: The value was 5.75.

Q: And the “SPOT peptide array binding signal intensity” value [47]?
A: Its value is 2.

Q: What about the “SPOT peptide array binding signal intensity” value [48] of the same binder?
A: Its value is 292.

Q: What about the “SPOT peptide array binding signal intensity” value [49] of the same binder?
A: Its value is 67.5.

Q: What about the “SPOT peptide array binding signal intensity” value [50] of the same binder?
A: The value was 25.

Q: What about the “SPOT peptide array binding signal intensity” value [51] of the same binder?
A: The value was 2.25.

Q: What about the “SPOT peptide array binding signal intensity” value [52] of the same binder?
A: Its value is 217.

Q: And the “SPOT peptide array binding signal intensity” value [53]?
A: The value was 580.

Q: And the “SPOT peptide array binding signal intensity” value [54]?
A: Its value is 5.

Q: What about the “SPOT peptide array binding signal intensity” value [55] of the same binder?
A: Its value is 1950.

Q: What about the “SPOT peptide array binding signal intensity” value [56] of the same binder?
A: Its value is 319.

Q: And the “SPOT peptide array binding signal intensity” value [57]?
A: Its value is 538.

Q: What about the “SPOT peptide array binding signal intensity” value [58] of the same binder?
A: Its value is 2.5.

Q: What about the “SPOT peptide array binding signal intensity” value [59] of the same binder?
A: The value was ≤ 0.

Q: And the “SPOT peptide array binding signal intensity” value [60]?
A: The value was 250.

Q: What about the “SPOT peptide array binding signal intensity” value [61] of the same binder?
A: Its value is 10.8.

Q: What about the “SPOT peptide array binding signal intensity” value [62] of the same binder?
A: The value was 4.

Q: And the “SPOT peptide array binding signal intensity” value [63]?
A: Its value is 369.

Q: What about the “SPOT peptide array binding signal intensity” value [64] of the same binder?
A: The value was 1050.

Q: And the “SPOT peptide array binding signal intensity” value [65]?
A: Its value is 970.

Q: And the “SPOT peptide array binding signal intensity” value [66]?
A: Its value is 206.

Q: And the “SPOT peptide array binding signal intensity” value [67]?
A: Its value is 1.

Q: And the “SPOT peptide array binding signal intensity” value [68]?
A: The value was 628.

Q: And the “SPOT peptide array binding signal intensity” value [69]?
A: Its value is 106.

Q: And the “SPOT peptide array binding signal intensity” value [70]?
A: Its value is 88.

Q: What about the “SPOT peptide array binding signal intensity” value [71] of the same binder?
A: Its value is 146.

Q: And the “SPOT peptide array binding signal intensity” value [72]?
A: The value was 22.8.

Q: And the “SPOT peptide array binding signal intensity” value [73]?
A: The value was 20.5.

Q: And the “SPOT peptide array binding signal intensity” value [74]?
A: Its value is 251.
